Data published in the supplement of paper PMC7366291.
Where a name gives a salt, the structure may show the parent alone. ± gives the standard deviation or the standard deviation of the averaged measurements.

How the values were obtained:
Conditions in all cases: 25 µM; exposure: 24-48 hpf
[1] = test system: Danio rerio Tg(wt1b:EGFP) embryo, pronephros; assay: glomerular separation, fold change vs DMSO control; higher = glomeruli further apart (abnormal)
In short: (§1)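 Dechorionated Tg(wt1b:EGFP) zebrafish embryos were kept from 24 to 48 hpf at 28.5°C in HEPES-buffered E3 containing 0.003% PTU, 0.5% DMSO and 25 μM compound. The pronephroi were then imaged from the dorsal side in agarose-filled 96-well plates at 470 nm with 10 z-slices, and 16 reference points were placed by hand on maximum projections in Fiji so that a macro could calculate distances and angles. Values lying more than 2 SD from the mean of a feature were discarded. Every feature is given as a fold change against the mean of DMSO-treated embryos from the same day.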

[2] = test system: Danio rerio Tg(wt1b:EGFP) embryo, pronephros; assay: glomerular width (mean of left and right), fold change vs DMSO control; higher = wider glomerulus
In short: as §1

[3] = test system: Danio rerio Tg(wt1b:EGFP) embryo, pronephros; assay: fraction of imaged embryos annotated as normal kidney; higher = less nephrotoxic; extreme values may be limits of the assay
In short: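 Dechorionated Tg(wt1b:EGFP) zebrafish embryos were exposed in 12-well plates to 25 μM compound in 0.5% DMSO, 5 mM HEPES-buffered E3 with 0.003% PTU, from 24 to 48 hpf at 28.5°C. Tricaine-anaesthetised larvae were oriented dorsally in agarose-filled 96-well plates, and pronephroi were imaged by widefield fluorescence (470 nm, 10 z-slices). Each embryo was manually annotated from maximum projections. The read-out is the fraction of embryos per treatment assigned to the normal-kidney category.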

[4] = test system: Danio rerio Tg(wt1b:EGFP) embryo, pronephros; assay: pronephric angle neck segment to proximal convoluted tubule (mean of left and right), fold change vs DMSO control; higher = larger pronephric angle
In short: as §1

| SMILES | glomerular separation [1] | glomerular width [2] | fraction of imaged embryos annotated as normal kidney [3] | pronephric angle neck segment [4] |
| --- | --- | --- | --- | --- |
| CC(C)(C#N)c1cc(Cn2cncn2)cc(C(C)(C)C#N)c1 [Anastrozole] | 1.2 ± 0.37 | 1.059 ± 0.0058 | 0.75 | 1.04 ± 0.062 |
| NC[C@@H]1O[C@@H](O[C@H]2[C@H](O)[C@@H](O[C@H]3O[C@H](CO)[C@@H](O)[C@H](N)[C@H]3O)[C@H](N)C[C@@H]2N)[C@@H](O)[C@H](O)[C@H]1O [Kanamycin A sulfate] | 1.07 ± 0.33 | 1.01 ± 0.046 | 0.667 | 1.01 ± 0.052 |
| CC(C)n1c(/C=C/C(O)CC(O)CC(=O)O)c(-c2ccc(F)cc2)c2ccccc21 (stereo unspecified) [Fluvastatin sodium salt] | 4.31 ± 1.6 | 0.609 ± 0.057 | 0 | 1.56 ± 0.093 |
| CC(C)OC(=O)CCC/C=C\C[C@@H]1[C@@H](CC[C@@H](O)CCc2ccccc2)[C@H](O)C[C@@H]1O [Latanoprost] | 1.02 ± 0.44 | 1.05 ± 0.014 | 0.833 | 1.02 ± 0.013 |
| O=C(CCCN1CCC(O)(c2ccc(Cl)cc2)CC1)c1ccc(F)cc1 [Haloperidol] | 1.19 ± 0.53 | 0.918 ± 0.086 | 0.833 | 0.974 ± 0.046 |
| O=S(=O)(O)c1cc(O)ccc1O [Ethamsylate] | 1.12 ± 0.45 | 0.89 ± 0.079 | 0.917 | 0.9847 ± 0.0033 |
| CN(C)CCOC(C)(c1ccccc1)c1ccccn1 (stereo unspecified) [Doxylamine succinate] | 1.15 ± 0.53 | 0.9589 ± 0.009 | 0.818 | 1.01 ± 0.065 |
| CCCCCCCN(CC)CCCC(O)c1ccc(NS(C)(=O)=O)cc1 (stereo unspecified) [Ibutilide fumarate] | 0.897 ± 0.24 | 1.0672 ± 0.00094 | 1 | 0.961 ± 0.086 |
| Nc1ccn([C@H]2CC[C@@H](CO)O2)c(=O)n1 [Zalcitabine] | 1.08 ± 0.56 | 0.966 ± 0.061 | 0.917 | 0.996 ± 0.015 |
| Cc1ccc(S(=O)(=O)NC(=O)NN2CCCCCC2)cc1 [Tolazamide] | 0.828 ± 0.19 | 0.948 ± 0.015 | 0.917 | 0.972 ± 0.023 |
| CN(C)CCCOc1nn(Cc2ccccc2)c2ccccc12 [Benzydamine hydrochloride] | 1.24 ± 0.21 | 1.03 ± 0.035 | 1 | 0.9939 ± 0.0028 |
| O=C(O)COCCN1CCN(C(c2ccccc2)c2ccc(Cl)cc2)CC1 (stereo unspecified) [Cetirizine dihydrochloride] | 0.855 ± 0.18 | 1.09 ± 0.012 | 1 | 1.03 ± 0.011 |
| Nc1ccc(S(=O)(=O)Nc2nccs2)cc1 [Sulfathiazole] | 0.931 ± 0.36 | 0.936 ± 0.027 | 0.917 | 0.957 ± 0.019 |
| C[C@H](CS)C(=O)N1CCC[C@H]1C(=O)O [Captopril] | 1 ± 0.45 | 1.01 ± 0.042 | 1 | 1.02 ± 0.09 |
| CC(C(O)c1ccc(O)cc1)N1CCC(Cc2ccccc2)CC1 (stereo unspecified) [Ifenprodil tartrate] | 0.712 ± 0.33 | 1.04 ± 0.024 | 1 | 0.942 ± 0.089 |
| Cc1ccc(/C(=C\CN2CCCC2)c2ccccn2)cc1 [Triprolidine hydrochloride] | 0.823 ± 0.16 | 1.035 ± 0.0046 | 0.917 | 1.04 ± 0.045 |
| S=c1[nH]cnc2nc[nH]c12 [Mercaptopurine] | 0.832 ± 0.28 | 0.991 ± 0.088 | 0.75 | 0.992 ± 0.07 |

| SMILES | glomerular separation [1] | glomerular width [2] | fraction of imaged embryos annotated as normal kidney [3] | pronephric angle neck segment [4] |
| --- | --- | --- | --- | --- |
| CC(N)C12CC3CC(CC(C3)C1)C2 (stereo unspecified) [Rimantadine Hydrochloride] | 0.846 ± 0.35 | 0.967 ± 0.064 | 0.917 | 1.04 ± 0.04 |
| OCCOCCN1CCN(C2=Nc3ccccc3Sc3ccccc32)CC1 [Quetiapine hemifumarate] | 0.872 ± 0.15 | 1.07 ± 0.066 | 0.917 | 0.98617 ± 0.00072 |
| O=C(O)c1ccccc1OP(=O)(O)O [Fosfosal] | 0.789 ± 0.23 | 1.07 ± 0.022 | 0.833 | 0.9628 ± 0.0065 |
| Cc1onc(-c2ccccc2Cl)c1C(=O)N[C@@H]1C(=O)N2[C@@H]1SC(C)(C)[C@@H]2C(=O)O [Cloxacillin sodium salt] | 1.06 ± 0.42 | 1.172 ± 0.0081 | 0.833 | 1 ± 0.035 |
| CC(C)(C)C(=O)OCOC(=O)[C@@H]1N2C(=O)[C@@H](NC(=O)[C@H](N)c3ccccc3)[C@H]2SC1(C)C [Pivampicillin] | 1.14 ± 0.47 | 1 ± 0.011 | 1 | 0.9619 ± 0.0073 |
| CN(C)CCCN1c2ccccc2Sc2ccc(Cl)cc21 [Chlorpromazine hydrochloride] | 0.83 ± 0.37 | 1.01 ± 0.1 | 0.833 | 0.974 ± 0.024 |
| CC(C(=O)O)c1ccc(N2Cc3ccccc3C2=O)cc1 (stereo unspecified) [Indoprofen] | 2.27 ± 0.52 | 0.658 ± 0.069 | 0.2 | 1.3 ± 0.1 |
| CC(C)C(=O)Nc1ccc([N+](=O)[O-])c(C(F)(F)F)c1 [Flutamide] | 1.54 ± 1.1 | 1.12 ± 0.03 | 0.667 | 1.05 ± 0.031 |
| OC[C@H]1O[C@@H](Oc2ccc(O)cc2)[C@H](O)[C@@H](O)[C@@H]1O [Arbutin] | 0.869 ± 0.33 | 1.021 ± 0.0053 | 0.917 | 0.933 ± 0.018 |
| C=C1C[C@H]2[C@@H]3C=C(C)C4=CC(=O)CC[C@]4(C)[C@H]3CC[C@]2(C)[C@@]1(OC(C)=O)C(C)=O [Melengestrol acetate] | 0.846 ± 0.24 | 1.07 ± 0.039 | 0.917 | 1.02 ± 0.066 |
| COc1cc(C(=O)NC2CCCNC2)cc(OC)c1OC (stereo unspecified) [Troxipide] | 1.14 ± 0.54 | 0.976 ± 0.011 | 0.917 | 0.953 ± 0.027 |
| CC(=O)Nc1ccc(O)cc1 [Acetaminophen] | 0.86 ± 0.31 | 0.987 ± 0.037 | 1 | 0.9829 ± 0.0034 |
| CC(=O)O[C@H]1C[C@@H]2CC[C@@H]3[C@H](CC[C@@]4(C)[C@H]3C[C@H]([N+]3(C)CCCCC3)[C@@H]4OC(C)=O)[C@@]2(C)C[C@@H]1N1CCCCC1 [Vecuronium bromide] | 1.01 ± 0.35 | 0.967 ± 0.024 | 1 | 1.03 ± 0.028 |
| CC(=C(CCO)SSCC1CCCO1)N(C=O)Cc1cnc(C)nc1N (stereo in doubt) [Fursultiamine Hydrochloride] | 1.06 ± 0.24 | 0.996 ± 0.027 | 0.833 | 1.005 ± 0.0057 |
| COc1nc(N)nc2c1ncn2[C@@H]1O[C@H](CO)[C@@H](O)[C@@H]1O [Nelarabine] | 0.929 ± 0.39 | 0.992 ± 0.058 | 0.727 | 0.984 ± 0.073 |
| OCCN1C[C@H](O)[C@@H](O)[C@H](O)[C@H]1CO [Miglitol] | 1.12 ± 0.48 | 0.995 ± 0.011 | 0.909 | 0.982 ± 0.0086 |
| Cc1ccccc1C(OCCN(C)C)c1ccccc1 (stereo unspecified) [Orphenadrine hydrochloride] | 0.79 ± 0.21 | 1.04 ± 0.013 | 0.833 | 1 ± 0.015 |
